# According to PubChem BioAssay (NCI):
# Compounds without any hit were thinned out: in the full panel of roughly 79,000, 15% have a hit. A number with no mark means an inactive call. Active and inactive are the calls of the source. Cut-off read from the data, not from the text of the source: active = growth inhibition above about 70%; inactive = the rest.
# Assays:
# [1] = NCI Yeast Anticancer Drug Screen. Data for the rad50 strain (AID 155);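 note: 0% = growth of vehicle-only cultures of the same strain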; settings: S. cerevisiae rad50 strain growth inhibition; at 50.0 µM; stronger effect = higher value
# Outline: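 DNA repair mutant yeast, compound exposure, growth read-out; inhibition is taken relative to vehicle.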
# [2] = NCI Yeast Anticancer Drug Screen. Data for the mec2-1 strain (AID 157); settings: S. cerevisiae mec2-1 strain, at 50.0 µM, stronger effect = higher value
# Outline: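 Readout is yeast growth inhibition, normalised to vehicle-treated controls, in the mec2-1 strain exposed to compound.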
# [3] = NCI Yeast Anticancer Drug Screen. Data for the sgs1 mgt1 strain (AID 161);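 note: 0% = growth of cultures given vehicle only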; settings: S. cerevisiae sgs1 mgt1 strain, at 50.0 µM, stronger effect = higher value
# Outline: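 Compounds are added to genetically altered yeast, and growth is compared with cultures given vehicle alone to give percent inhibition.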
# [4] = NCI Yeast Anticancer Drug Screen. Data for the cln2 rad14 strain (AID 165);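 note: 0% = growth equal to vehicle treated cultures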; settings: S. cerevisiae cln2 rad14 strain, at 50.0 µM, stronger effect = higher value
# Outline: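 Relative to vehicle controls, growth inhibition of compound-treated cln2 rad14 yeast was recorded.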
# [5] = NCI Yeast Anticancer Drug Screen. Data for the bub3 strain (AID 167); settings: S. cerevisiae bub3 mutant strain, at 50.0 µM, stronger effect = higher value
# Outline: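 In this screen, a yeast mutant lacking normal mitotic checkpoint function is challenged with compound. Relative growth versus vehicle gives the inhibition value.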
# [6] = NCI Yeast Anticancer Drug Screen. Data for the mlh1 rad18 strain (AID 175); settings: S. cerevisiae mlh1 rad18 strain growth inhibition; at 50.0 µM; stronger effect = higher value
# Outline: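 Test agents were incubated with a yeast strain of defined genotype (DNA damage repair defect). Inhibition of growth was derived by comparison with vehicle-exposed cultures.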
Compound,growth inhibition [1],growth inhibition [2],growth inhibition [3],growth inhibition [4],growth inhibition [5],growth inhibition [6]
FC(F)(F)C(OP(OC(C(F)(F)F)C(F)(F)F)OC(C(F)(F)F)C(F)(F)F)C(F)(F)F,27.4%,8.95%,2.6%,1.55%,-4.9%,28.1%
O=[Se](=O)(O)O,-45%,-20.2%,-8.4%,-74.7%,-12.6%,-14.5%
CNCCc1ccccc1,26%,6.05%,14.3%,14.6%,-33.8%,-3.05%
C1CC[N-]CC1.CN(C)P(=O)(N(C)C)N(C)C.OO.OO.[O]=[Mo],11.3%,-16%,15.6%,17.4%,11.9%,15.7%
CCOC(=O)CC(Br)C(=O)CBr (stereo not given),-9.15%,11%,7.15%,-17.8%,2.6%,-9.6%
Cc1ccc(SCC(CSCCO)OCn2cnc3c2NC(N)=NC32OCCO2)cc1 (stereo not given),6.15%,2.3%,-37.2%,-7.4%,-12.3%,-56.9%
Cc1ccccc1C(=O)[O][Pb]([CH3])([CH3])[CH3],21.4%,-48%,-6.5%,-27.9%,0%,7%
CC1=CC(=O)CCC12CCOC2=O (stereo not given),-54.1%,-20.1%,-21.3%,-40.6%,-13.2%,-7.55%
CN1CCN[C@@H]2CCCC[C@@H]21,11.2%,-5%,-10.2%,-7.8%,5.65%,-11.6%
C/C=C/C(=O)O,4.3%,-4.65%,-24.5%,10.2%,-0.05%,-9.75%
CCOP(=O)(Cc1ccc(N)cc1)OCC,-23%,-34%,-21.2%,19.9%,-23.9%,-14.2%
C[C@@]1(C(=O)c2ccccc2)N(c2ccccc2)[C@@]1(C)C(=O)c1ccccc1,8.9%,8.3%,4.35%,21.8%,16.1%,32.4%
COc1ccc(C(C)CNCc2ccccc2)cc1 (stereo not given),0.3%,-1.35%,21.1%,-10.8%,-1.7%,-1.45%
CC(Cc1ccc(O)cc1)NCC(O)c1cc(O)cc(O)c1 (stereo not given),9.65%,13.2%,6.95%,-8.45%,16.4%,6.55%
Brc1ccc(Oc2ccc(Br)cc2Br)c(Br)c1,13.9%,-21.5%,8.2%,2%,21.6%,32.4%
O=[N+]([O-])c1ccc(OCCOCCOc2ccc(S(=O)(=O)F)cc2)c(Cl)c1,56.2%,15.4%,21.8%,29.6%,45.4%,56.5%
ClCCN(CCCl)c1cc(Cl)ccc1Oc1ccccc1,-35.8%,-4.3%,1.25%,-42%,18.9%,-1.55%
O=NN(Cc1ccccc1)Cc1ccccc1,2.55%,0.1%,3.1%,0.5%,8.6%,21.4%
ClCCN(CCCl)c1ccc(C=Nc2ccccc2)cc1,34.5%,21.1%,59.6%,12.2%,2%,28.6%
CCN(CC)c1ccc([P+](=O)O)cc1,6.45%,-9.45%,-9.4%,-27.6%,-7.4%,-8.4%

Compound,growth inhibition [1],growth inhibition [2],growth inhibition [3],growth inhibition [4],growth inhibition [5],growth inhibition [6]
Cn1cc([N+](=O)[O-])c([N+](=O)[O-])c1,-3.8%,2.5%,-11.6%,-74.8%,-6.3%,0.85%
CCNC(=O)Oc1c(Cl)cc(S(=O)(=O)F)cc1Cl,43.6%,22.8%,32.1%,12.5%,16%,26.4%
O=P(N1CCNCC1)(N1CCNCC1)N1CCNCC1,-20.1%,-11.8%,-1.35%,-42.5%,5.45%,-20.2%
O=[N+]([O-])C(CO)CCCC(CO)[N+](=O)[O-] (stereo not given),11.7%,-6%,5.65%,-37.1%,-20.4%,11.4%
COC1C(O)CC(OC2CC(Oc3cc4cc5c(c(O)c4c(O)c3C)C(=O)[C@@H](OC3CC(OC4CC(OC6CC(C)(O)C(OC(C)=O)C(C)O6)C(O)C(C)O4)C(O)C(C)O3)[C@H]([C@H](OC)C(=O)[C@@H](O)[C@@H](C)O)C5)OC(C)C2OC(C)=O)OC1C (stereo not given in full),12.7%,24.9%,8.15%,60.2%,7.1%,29.2%
O=C(Cc1ccc2c(c1)OCO2)c1cn(C(=O)Cc2ccc3c(c2)OCO3)c2ccccc12,18.7%,5.9%,5.4%,14.8%,0.35%,26.4%
c1cc2n[se]nc2cc1-c1ccc2n[se]nc2c1,26.7%,-11.8%,-7.85%,-40.2%,-9.55%,-17.4%
ClCc1cccnc1,16.9%,-2.35%,5.25%,18.1%,3.6%,31.7%
CC1(C)N=C(N)N=C(N)N1c1ccc(CCC(=O)Nc2ccc(S(=O)(=O)F)cc2)cc1,27.6%,87.3% (active),76.8% (active),-28.8%,-0.55%,54.1%
CCOC(=O)C(C[Si](C)(C)C)P(=O)(OCC)OCC (stereo not given),-24.6%,-21.9%,-58.4%,-28.6%,-26.7%,-33%
O=[C-]/C=C/c1ccccc1.[C-]#[O+].[C-]#[O+].[Fe+2].[c-]1ccccc1,21.8%,2.5%,5.95%,-3%,-7.1%,7.15%
NC1=NC(N)=N1,1.95%,16.6%,-6.2%,-1.25%,14.2%,-13.2%
CCOP1(=O)C=C(C)C(Cl)=C(C)C1 (stereo not given),26.9%,8.35%,11%,-14.3%,3.05%,20.9%
O=C1C2C3c4ccccc4C(C2C(=O)N1c1ccccc1)[n+]1ccccc13 (stereo not given),47.8%,16.1%,41.7%,-13.2%,7.1%,30.2%
CCOP(=O)(OCC)/C(C#N)=C/c1cnc(C)[nH]1,-52.4%,24%,-36%,26.4%,16.1%,-5.55%
CC(=O)OC1OC(CS[As](C)C)C(OC(C)=O)C(OC(C)=O)C1OC(C)=O (stereo not given),58.6%,-3.05%,54.8%,28.7%,17.6%,52.5%
CC(=O)CC(C)=O.CC(=O)CC(C)=O.CC(=O)CC(C)=O.[Tb],-0.8%,-7.7%,-3.95%,26.8%,-2.95%,-19.8%
C[C@]12CC[C@H]3[C@@H](CCC4=CC(=O)CC[C@@]43C)[C@]1(O)CC[C@]2(O)C(=O)CO,11.2%,-12.6%,-30.4%,-2.05%,-17.3%,-9.1%
COC1C(OC(=O)/C=C/C=C/C=C/C=C\C(=O)O)CCC2(CO2)C1C1(C)OC1CC=C(C)C (stereo not given),9.95%,-1%,-19.3%,0.95%,-8.7%,24.1%
CCC[CH2][Sn]([CH2]CCC)[CH2]CCC.CCC[CH2][Sn]([CH2]CCC)[CH2]CCC,99.4% (active),99.7% (active),99.7% (active),99.5% (active),99.7% (active),99.2% (active)
